Structures can show the parent of a compound that is named as a salt. ± gives the standard deviation of the averaged measurements.
Columns and labels:
DLD1 [1] = test: cell viability (CellTiter-Glo) relative to plate median (fraction of plate median); higher = more viable cells; settings: 10 µM, treatment time 24 h
Procedure, shortened: (§1)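 Reporter and viability luminescence were measured in colorectal cancer cells stably carrying lentiviral TCF/Wnt firefly luciferase reporters. The cells were exposed to kinase inhibitor library compounds at a final 10 µM for 24 h, starting 24 h after seeding in 384-well plates. Each well was normalised to the plate median (webcellHTS2, additive, no log transformation), and two independent replicates were averaged.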

HCT116 [2] = test: as above; settings: 10 µM; treatment time 24 h; reporter: TCF4/Wnt
Procedure, shortened: as §1

SW480 [3] = test: as above; settings: 10 µM; treatment time 24 h; reporter: 7TFP
Procedure, shortened: as §1

DLD1 [4] = test: TCF/Wnt firefly luciferase reporter signal relative to plate median (fraction of plate median); higher = higher Wnt reporter signal; settings: 10 µM, treatment time 24 h
Procedure, shortened: as §1

HCT116 [5] = test: as above; settings: 10 µM; treatment time 24 h; reporter: TCF4/Wnt
Procedure, shortened: as §1

SW480 [6] = test: as above; settings: 10 µM; treatment time 24 h; reporter: 7TFP
Procedure, shortened: as §1

Row | Compound | cell viability (DLD1 [1]; reporter: 7TFP) | cell viability (DLD1 [1]; reporter: TCF4/Wnt) | cell viability (HCT116 [2]) | cell viability (SW480 [3]) | TCF/Wnt firefly luciferase reporter signal (DLD1 [4]; reporter: 7TFP) | TCF/Wnt firefly luciferase reporter signal (DLD1 [4]; reporter: TCF4/Wnt) | TCF/Wnt firefly luciferase reporter signal (HCT116 [5]) | TCF/Wnt firefly luciferase reporter signal (SW480 [6])
1 | COc1cc(OC)c(/C=C/S(=O)(=O)Cc2ccc(OC)c(NCC(=O)O)c2)c(OC)c1 | 0.988 ± 0.074 | 1.01 ± 0.025 | 0.631 ± 0.14 | 1.04 | 0.726 ± 0.011 | 0.772 ± 0.0014 | 0.198 ± 0.013 | 0.694 ± 0.069
2 | CNC(=O)c1ccc(-c2cnc3ncc(Cc4ccc5ncccc5c4)n3n2)cc1F | 0.987 ± 0.089 | 0.931 ± 0.043 | 1.22 ± 0.2 | 0.8805 ± 0.0064 | 1.07 ± 0.078 | 1.14 ± 0.16 | 0.899 ± 0.02 | 0.652 ± 0.26
3 | COCC(=O)NC/C=C/c1ccc2ncnc(Nc3ccc(Oc4ccc(C)nc4)c(C)c3)c2c1 | 0.964 ± 0.14 | 1.035 ± 0.0071 | 1.06 ± 0.014 | 0.952 ± 0.059 | 1.18 ± 0.064 | 1.19 ± 0.17 | 0.786 ± 0.27 | 0.927 ± 0.43
4 | Cc1ccc(NC(=O)c2ccc(CN3CCN(C)CC3)cc2)cc1Nc1nc(-c2cccnc2)cs1 [Masitinib (AB1010)] | 0.896 ± 0.073 | 1 ± 0.037 | 0.969 ± 0.037 | 0.993 ± 0.053 | 0.821 ± 0.019 | 1.25 ± 0.078 | 0.632 ± 0.1 | 1.01 ± 0.071
5 | Cn1cc(-c2ccc3ncc(Cc4ccc5ncccc5c4)n3n2)cn1 | 1.045 ± 0.0071 | 1.06 ± 0.094 | 1.15 ± 0.028 | 0.911 ± 0.032 | 0.931 ± 0.021 | 0.769 ± 0.21 | 0.991 ± 0.61 | 0.587 ± 0.28
6 | CC(C)n1nc(-c2cc3cc(O)ccc3[nH]2)c2c(N)ncnc21 | 0.86 ± 0.18 | 0.984 ± 0.037 | 0.698 ± 0.067 | 1.15 ± 0.085 | 0.557 ± 0.016 | 0.752 ± 0.0057 | 0.547 ± 0.061 | 0.636 ± 0.26
7 | NC(=O)c1ccc(N(C(N)=O)c2c(F)cccc2F)nc1-c1ccc(F)cc1F | 0.966 ± 0.016 | 1.045 ± 0.0071 | 1.13 ± 0.085 | 0.91 ± 0.025 | 0.904 ± 0.019 | 0.756 ± 0.0014 | 0.921 ± 0.071 | 0.752 ± 0.08
8 | Cn1cnc2c(F)c(Nc3ccc(Br)cc3Cl)c(C(=O)NOCCO)cc21 [AZD6244 (Selumetinib)] | 1.11 ± 0.042 | 1.08 ± 0.035 | 0.914 ± 0.066 | 1.125 ± 0.0071 | 1.45 ± 0.021 | 1.42 ± 0.16 | 0.99 ± 0.52 | 1.34 ± 0.72
9 | COc1cc(Nc2ncc3c(n2)-c2ccc(Cl)cc2C(c2c(F)cccc2OC)=NC3)ccc1C(=O)O [MLN8237 (Alisertib)] | 0.987 ± 0.047 | 0.95 ± 0.067 | 0.954 ± 0.12 | 0.943 ± 0.014 | 1.08 ± 0.014 | 1.16 ± 0.16 | 1.01 ± 0.12 | 0.974 ± 0.066
10 | CN(C)c1ccc(-c2nc3ncc(Cl)c(N4CCN(CC(=O)Nc5nccs5)CC4)c3[nH]2)cc1 | 1.1 ± 0.05 | 1.04 ± 0.021 | 1.14 ± 0.028 | 0.96 ± 0.057 | 1.1 ± 0.3 | 1.1 ± 0.31 | 1.26 ± 0.17 | 1.16 ± 0.064
11 | CNC(=O)c1cc(Oc2ccc(NC(=O)Nc3ccc(Cl)c(C(F)(F)F)c3)c(F)c2)ccn1 [Regorafenib (BAY 73-4506)] | 1.04 ± 0.021 | 0.985 ± 0.092 | 1 ± 0.024 | 1.13 ± 0.014 | 0.816 ± 0.21 | 0.7185 ± 0.005 | 0.742 ± 0.34 | 1.03 ± 0.31
12 | Nc1cc(C(F)(F)F)c(-c2cc(N3CCOCC3)nc(N3CCOCC3)n2)cn1 | 0.777 ± 0.073 | 0.9145 ± 0.0078 | 0.56 ± 0.069 | 1.105 ± 0.0071 | 0.383 ± 0.085 | 0.75 ± 0.071 | 0.502 ± 0.057 | 0.704 ± 0.036
13 | N=C(N)NC(=N)NCCc1ccccc1 [Phenformin hydrochloride] | 1.185 ± 0.0071 | 1.06 ± 0.057 | 1.21 ± 0.18 | 0.923 ± 0.086 | 1.26 ± 0.12 | 1.21 ± 0.27 | 1.3 ± 0.51 | 1.17 ± 0.21
14 | N#C/C(=C\c1ccc(O)c(O)c1)C(=O)NCc1ccccc1 | 0.874 ± 0.063 | 0.946 ± 0.031 | 1.08 ± 0.028 | 0.94 ± 0.032 | 0.656 ± 0.15 | 1.2 ± 0.13 | 1.1 ± 0.021 | 0.834 ± 0.016
15 | Cc1ncc(-c2ccnc(Nc3ccc(S(C)(=O)=O)cc3)n2)n1C(C)C | 1.25 ± 0.16 | 1.32 ± 0.099 | 0.766 ± 0.3 | 1.47 ± 0.05 | 0.499 ± 0.026 | 0.277 ± 0.063 | 0.156 ± 0.042 | 0.793 ± 0.035
16 | COC(=O)c1ccc2c(C(=Nc3ccc(N(C)C(=O)CN4CCN(C)CC4)cc3)c3ccccc3)c(O)[nH]c2c1 [BIBF1120 (Vargatef)] | 1.21 ± 0.18 | 1.04 ± 0.014 | 1.06 ± 0.028 | 1.125 ± 0.0071 | 1.35 ± 0.035 | 1.03 ± 0.18 | 0.749 ± 0.54 | 0.895 ± 0.53
17 | CCN(CC)CCNC(=O)c1c(C)[nH]c(/C=C2\C(=O)Nc3ccc(F)cc32)c1C [Sunitinib Malate (Sutent)] | 0.867 ± 0.1 | 0.9685 ± 0.0035 | 0.659 ± 0.31 | 1.02 ± 0.15 | 0.939 ± 0.051 | 0.87 ± 0.18 | 0.605 ± 0.33 | 1.14 ± 0.21
18 | Nc1nccc(Oc2ccc(NC(=O)c3c[nH]cc(-c4ccc(F)cc4)c3=O)cc2F)c1Cl | 1.16 ± 0.22 | 1.01 ± 0.069 | 1.12 ± 0.2 | 0.886 ± 0.018 | 1.07 ± 0.17 | 0.826 ± 0.016 | 0.766 ± 0.32 | 0.549 ± 0.27
19 | CCCS(=O)(=O)Nc1ccc(F)c(C(=O)c2c[nH]c3ncc(-c4ccc(Cl)cc4)cc23)c1F [Vemurafenib (PLX4032)] | 1.19 ± 0.13 | 0.976 ± 0.023 | 1.2 ± 0.05 | 0.878 ± 0.042 | 1.14 ± 0.028 | 0.939 ± 0.015 | 1.155 ± 0.0071 | 0.866 ± 0.11
20 | COCCOc1ccc2c(c1)ncn2-c1ccc2cccc(N3CCC(N)CC3)c2n1 | 0.954 ± 0.11 | 1.14 ± 0.12 | 0.556 ± 0.16 | 1.05 ± 0.082 | 1.54 ± 0.16 | 2.17 ± 0.41 | 0.422 ± 0.12 | 1.71 ± 0.26

Source: the supplement of paper PMC6522484
